Test results: PubChem BioAssay (NCATS)
Values without a mark were called inactive. Active and inactive are the calls of the source. No rule for the calls is given here.

assay: Immunotoxin (HA22) sensitization/mitigation study. Vehicle arm (PBS) (AID 1159510); conditions: cancer cells viability with PBS vehicle (HA22 study); series mostly up to 46.1 µM; viability (% of control): at the top concentration
Potency is read from the fitted curve at half-maximal effect.

SMILES | viability (% of control) [%] | Potency
CC(C)C[C@H](NC(=O)[C@@H](O)[C@H](N)Cc1ccccc1)C(=O)O | 108 | 
COc1ccc(CC2SC(=O)NC2=O)cc1C(=O)NCc1ccc(C(F)(F)F)cc1 (centres undefined) | 79.6 | 
NC(=O)c1c(OCc2c(F)cc(Br)cc2F)nsc1NC(=O)NCCCCN1CCCC1 |  | 23.5 µM (active)
CN(C)c1ccc(Nc2nc(N)n(C(=O)c3c(F)cccc3F)n2)cc1 |  | 20.9 µM (active)
COc1ccc(CCN(C)CCCOc2ccc(S(=O)(=O)c3[nH]c4ccccc4c3C(C)C)cc2)cc1OC |  | 26.4 µM (active)
CCCCn1c(=O)n(Cc2ccccc2F)c(=O)c2[nH]c(Cc3ccc(NC(C)=O)cc3)nc21 | 93.3 | 
Cc1cccc(Nc2nc(N[C@@H]3CCCC[C@H]3N)ncc2C(N)=O)c1 |  | 18.7 µM (active)
CC1(C)CCC(c2ccc(Cl)cc2)=C(CN2CCN(c3ccc(C(=O)NS(=O)(=O)c4ccc(N[C@H](CCN5CCOCC5)CSc5ccccc5)c(S(=O)(=O)C(F)(F)F)c4)cc3)CC2)C1 |  | 0.332 µM (active)
Cc1ccc(NC(=O)c2ccc(CN3CCN(C)CC3)cc2)cc1Nc1nc(-c2cccnc2)cs1 |  | 20.9 µM (active)
CN[C@@H](C)C(=O)N[C@H]1CCCC[C@H]2CC[C@@H](C(=O)N[C@@H](c3ccccc3)c3cn(CCCCc4ccc(CCCCn5cc([C@@H](NC(=O)[C@@H]6CC[C@@H]7CCCC[C@H](NC(=O)[C@H](C)NC)C(=O)N76)c6ccccc6)nn5)cc4)nn3)N2C1=O | 70.9 | 
CCCCOCCOc1nc(-c2ccc(C(=O)O)c(F)c2)sc1C |  | 0.0017 µM [activator] (active)
CC(C)c1onc(-c2c(Cl)cccc2Cl)c1COc1ccc(/C=C/c2cccc(C(=O)O)c2)c(Cl)c1 |  | 3.32 µM (active)
Clc1ccc2ncc(-c3cccc(NC4CNC4)n3)n2c1 |  | 20.9 µM (active)
Nc1nccc(Oc2ccc(NC(=O)c3c[nH]cc(-c4ccc(F)cc4)c3=O)cc2F)c1Cl |  | 23.5 µM (active)
CC(=O)NC(C)c1ccc(Oc2ccc(OC(C)C)cc2)cc1 (centres undefined) |  | 16.6 µM (active)
COc1cc2nccc(Oc3ccc(NC(=O)C4(C(=O)Nc5ccc(F)cc5)CC4)cc3)c2cc1OC |  | 20.9 µM (active)
CN(C)CCCNC(=O)c1ccc(-c2cc(O)c3ncccc3c2)cc1 |  | 16.6 µM (active)
CNC1CCN(C(Cc2cccc(-c3ccncc3)c2)C(=O)c2sc3c(F)ccc(F)c3c2Cl)CC1 (centres undefined) |  | 20.9 µM (active)
CC[C@@H]1C(=O)N(C)c2cnc(Nc3ccc(C(=O)NC4CCC(N5CCN(CC6CC6)CC5)CC4)cc3OC)nc2N1C(C)C (some centres undefined) |  | 0.0132 µM (active)
O=C(O)c1ccc(-c2c[nH]c3ccc(-c4ccccc4)cc23)cc1C1CCCC1 | 85.7 | 

SMILES | viability (% of control) [%] | Potency
c1cc(-c2cnn3cc(-c4ccc(OCCN5CCCCC5)cc4)cnc23)ccn1 |  | 2.64 µM (active)
OCCn1cc(-c2cnc3nnn(Cc4ccc5ncccc5c4)c3n2)cn1 | 102 | 
Cc1ccnc(NS(=O)(=O)c2ccc(NC(=O)Nc3ccc(S(=O)(=O)Nc4nccc(C)n4)cc3)cc2)n1 |  | 16.6 µM (active)
Cc1cnc(-c2cnc(NCCNc3ccc(C#N)cn3)nc2-c2ccc(Cl)cc2Cl)[nH]1 |  | 0.935 µM (active)
CN1CCN(CCOc2cc(OC3CCOCC3)c3c(Nc4c(Cl)ccc5c4OCO5)ncnc3c2)CC1 |  | 20.9 µM (active)
CCOc1cc(N2CCC(O)CC2)ccc1Nc1ncc2c(n1)N(C)c1ccccc1C(=O)N2C |  | 13.2 µM (active)
CCN(CCCO)CCCOc1ccc2c(Nc3cc(CC(=O)Nc4cccc(F)c4)[nH]n3)ncnc2c1 |  | 18.7 µM (active)
CC[C@@H]1C(=O)N(C)c2cnc(Nc3ccc(C(=O)NC4CCN(C)CC4)cc3OC)nc2N1C1CCCC1 |  | 0.0066 µM (active)
COc1cc(=C2C=c3ccccc3=N2)[nH]c1=Cc1[nH]c(C)cc1C |  | 0.187 µM (active)
C[C@]12CC[C@H](O)CC1=CC[C@@H]1[C@H]2CC[C@]2(C)C(c3cccnc3)=CC[C@H]12 |  | 1.87 µM (active)
CCN(CC)CCCCNc1nc2cc(Cl)c(Cl)cc2nc1-c1ccc(-c2cccs2)s1 |  | 18.7 µM (active)
N#CC[C@H](C1CCCC1)n1cc(-c2ncnc3[nH]ccc23)cn1 |  | 23.5 µM (active)
CCCn1c(=O)c2[nH]c(C34CC5CC3C[C@@H](C5)C4)nc2n(CCC)c1=O |  | 16.6 µM (active)
CCN1CCN(CC(=O)Nc2ccc(-c3cccc4c(=O)cc(N5CCOCC5)oc34)c3sc4ccccc4c23)CC1 |  | 0.935 µM (active)
COc1cccc(OC)c1-c1cc(C(=O)NC2(C(=O)O)C3CC4CC(C3)CC2C4)nn1-c1ccnc2cc(Cl)ccc12 (centres undefined) |  | 29.6 µM (active)
CN1CCN(c2ccc3nc(-c4c(N)c5c(F)cccc5[nH]c4=O)[nH]c3c2)CC1 |  | 1.66 µM (active)
CNCc1ccc(-c2[nH]c3cc(F)cc4c3c2CCNC4=O)cc1 |  | 20.9 µM (active)
Cc1cccc(-c2[nH]c(C(C)(C)C)nc2-c2ccc3nccnc3c2)n1 | 101 | 
C/C(=C\C(=O)Nc1ccccc1C(=O)O)c1ccc2ccccc2c1 |  | 16.6 µM (active)
